Assay outcomes from PubChem BioAssay.
The full list was thinned out, with hits kept by preference.
NS1 function inh: qHTS Assay for Inhibitors of Influenza NS1 Protein Function; Potency, µM (titrated, usually from 46.1 µM), inactives show at the highest dose activity, positive = more growth; 270,000 tested, 0.4% active; AID 2326, 2010; calls by dose curve; note: actives are rising curves; nearly all actives have a fitted effect of over 50% in size
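Growth recovery, yeast-based: influenza A NS1 expressed in S. cerevisiae causes slow growth, and suppressors are detected by OD600. The parent strain without NS1 is used as positive control.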
Cruzain inh Det: qHTS Assay for Promiscuous and Specific Inhibitors of Cruzain (with detergent); Cruzipain (Trypanosoma cruzi), P25779; purified cruzain, Z-FR-AMC fluorescence, 0.01% Triton; Potency, µM, without a hit: max response, negative = inhibition, usual class: inhibitors; 200,000 tested, 0.43% active; AID 1478, 2009;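 note: plate controls were neutral wells for no effect and buffer without enzyme for full effect; nearly all actives have a fitted effect of over 40% in size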
Target sequence (P25779 123-467 limits assumed): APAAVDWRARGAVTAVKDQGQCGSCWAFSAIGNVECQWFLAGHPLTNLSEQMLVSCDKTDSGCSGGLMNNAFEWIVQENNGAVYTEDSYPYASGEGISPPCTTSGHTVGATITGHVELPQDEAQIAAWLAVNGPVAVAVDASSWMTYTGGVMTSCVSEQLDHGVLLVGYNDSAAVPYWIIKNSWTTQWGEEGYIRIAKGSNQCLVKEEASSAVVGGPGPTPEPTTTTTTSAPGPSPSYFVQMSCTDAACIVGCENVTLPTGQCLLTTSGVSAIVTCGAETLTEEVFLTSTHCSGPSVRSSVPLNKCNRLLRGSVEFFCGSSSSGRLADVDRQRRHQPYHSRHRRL
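Steps: dispense cruzain (1.5 nM final) in acetate buffer pH 5.5 with DTT and 0.01% Triton X-100; pin-transfer compounds; incubate 15 min RT; add Z-FR-AMC (2 uM final); read fluorescence every 30 s, using the 60 s intensity change.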
Cruzain inh noDet: qHTS Assay for Promiscuous and Specific Inhibitors of Cruzain (without detergent); purified cruzain, Z-FR-AMC fluorescence, no detergent; Potency, µM, for the others: max response, negative = inhibition, hits mostly inhibitors; 200,000 tested, 2.3% active; AID 1476, 2009;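 note: plate controls were enzyme without inhibitor for no effect and buffer without enzyme for full effect; nearly all actives have a fitted effect of over 40% in size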
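Purified cruzain at 1.5 nM, pre-incubated 15 min with compound at room temperature in 100 mM sodium acetate pH 5.5, 5 mM DTT, 0.00005% Triton X-100. Reaction started with 2 uM Z-FR-AMC; AMC fluorescence increase over 60 s gives rate.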
The depositor's hits bear a star; ? = inconclusive; · = no result given. Unless noted, calls come from the whole dose curve; as a rule, active = well fitted curve in the direction sought with a large enough effect; inconclusive = small, poorly fitted or top-dose-only effect, or another doubt; inactive = no such curve, though single readings can be large; an effect the other way counts as inactive or inconclusive. Potency is the fitted concentration of half-maximal effect.

SMILES	NS1 function inh	Cruzain inh Det	Cruzain inh noDet
Cc1cn2c(=O)cc(COC(=O)c3ccc(NC(=O)COc4ccc(C)c(C)c4)cc3)nc2s1	·	-0.3%	1.4%
O=C(C1CC1)N1CCc2cc(Br)cc(S(=O)(=O)Nc3ccc(C(F)(F)F)cc3)c21	·	-7.4%	-24.8%
CC(C)c1ccc(/C(C(=O)O)=C(\O)C(=O)O)cc1	-2.4%	-1.3%	-12.2%
CN1CCc2cc3c(cc2C(=O)Cc2ccc4c(c2C1)OCO4)OCO3	·	0.7%	0.4%
CC(C)OCCCNc1ncnc2c1[nH]c1ccccc12	-22.5%	?	15.8µM*
O=C(c1ccc(S(=O)(=O)N2CCCC2)cc1)N1CCN(c2cccc(Cl)c2)CC1	10.5%	·	·
CCC1CCc2nc3sc(C(=O)Nc4ccc(C)cc4)c(N)c3cc2C1 (stereo not given)	·	-1.9%	11.8%
C[C@@H](Oc1ccc(Oc2cnc3ccc(Cl)cc3n2)cc1)C(=O)O	-30.9%	-5.4%	5.9%
N#C/C(=C\c1c[nH]c2ccccc12)C(=O)c1ccc(O)c(O)c1	25.0%	-5.2%	7.2%
COc1cc(/C=C/c2nc(C#N)c(NC(C)c3ccccc3)o2)cc(OC)c1OC (stereo not given)	·	6.7%	?
COc1ccc2nc(NC(=O)c3ccc(-c4cccc([N+](=O)[O-])c4)o3)sc2c1	?	0.8%	12.6µM*
COc1cc(NC(=O)C2CCN(S(=O)(=O)c3c(C)noc3/C=C/c3cccs3)CC2)cc(OC)c1	·	-2.5%	15.8µM*
O=[N+]([O-])c1ccc(S(=O)(=O)Cc2ccccc2)c2nonc12	7.2%	-5.9%	-9.3%
Cc1ccc(C2CC(=O)n3nc(-c4ccc(F)cc4)nc3S2)cc1 (stereo not given)	·	-2.7%	-2.1%
O=C(c1cc(S(=O)(=O)N2CCCC2)c[nH]1)N1CCN(c2cccc(Cl)c2)CC1	·	-14.3%	22.1%
Cc1cc(O)c(C(c2ccc(F)cc2)N2CCCCC2)c(=O)n1Cc1ccco1 (stereo not given)	·	1.0%	?
Cc1ccccc1OCC(=O)N/N=C/c1cccc(Oc2ccc([N+](=O)[O-])cc2[N+](=O)[O-])c1	18.6%	-3.2%	?
O=C(NC1CCCC1)c1ccc2c(c1)N(Cc1ccccc1)C(=O)c1ccccc1S2	·	0.8%	?
C[C@@H](C(=O)Nc1ccc2ccccc2c1)[C@@H]1C[C@@]1(C)[C@@H](NS(=O)(=O)c1ccc(-c2ccccc2)cc1)c1ccccc1	·	1.3%	3.16µM*
CC(C)C(NS(=O)(=O)c1c(Cl)cccc1Cl)C(=O)OCC(=O)c1c[nH]c2ccccc12 (stereo not given)	-29.6%	-11.1%	31.6µM*
COc1ccc(CCNC(=O)Cn2nc(C)c3c(C)n(-c4ccc(C)cc4)nc3c2=O)c(OC)c1	·	-3.9%	-1.7%
CCOc1ccc(-c2cc(CCCC(=O)NCCc3cc(OC)c(OC)c(OC)c3)no2)cc1	·	-3.1%	?
Cc1ccc(/C=N/N2CCN(Cc3cccc4ccccc34)CC2)s1	12.6%	0.3%	10µM*
CCc1cccc(CC)c1NC(=O)CCS(=O)(=O)c1ccc2c(c1)CCN2C(C)=O	·	-3.9%	22.2%
CC[C@@H]1C(c2cccc(Cl)c2)=NN(c2ccccc2)[C@H]1C(=O)N1CCOC1=O	·	-0.7%	-29.9%
Cc1ccc(/C=C2\CCC3=C2OC(N)=C(C#N)C3c2ccc(C)cc2)cc1 (stereo not given)	20.4%	-11.9%	25.1µM*
COc1cc(-c2nc(-c3ccc4c(c3)-c3ccccc3S4(=O)=O)c(-c3ccccc3)[nH]2)cc(OC)c1OC	28.0%	-0.9%	-2.0%
